From PubChem BioAssay AID1159580 (chemical genetic matrix, 2015)
Hit rate of the full screen: of about 5,500 compounds, about 2,000 (36%) were called active. About 18% were inconclusive and are not listed. Rule as the data show it: active = normalized growth mostly below about 0.91 (no sharp cut-off); inconclusive = no clear call, values can overlap the other calls; inactive = mostly above about 0.92. The list shows a part of the results.

Test: chemical genetic growth profiling, strain panel (AID 1159580);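 also: tested at 20 µM; growth read once vehicle control cultures reached saturation at 30 °C; 1 = growth at the plate median or of vehicle wells; lower values mean less growth of the strain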
Details: S. cerevisiae deletion strains, growth OD

Measured: normalized growth

COC1C(O)C(O[C@H]2CC[C@]3(C=O)C4C(CC[C@]3(O)C2)[C@@]2(O)CC[C@H](C3=CC(=O)OC3)[C@@]2(C)C[C@H]4OC(C)=O)OC(C)C1OC(C)=O (some centres undefined)
inactive: locus YAL021C, strain ccr4, hits give low values 0.977 | locus YAL026C, strain drs2, hits give low values 1.02 | locus YAL030W, strain snc1, hits give low values 0.977 | locus YBL061C, strain skt5, hits give low values 1.02 | locus YBR009C, strain hhf1, hits give low values 0.973 | locus YBR021W, strain FUR4, hits give low values 1.02 | locus YBR023C, strain chs3, hits give low values 1.01 | locus YBR171W, strain sec66, hits give low values 1.04 | locus YBR229C, strain ROT2, hits give low values 1.02 | locus YBR231C, strain swc5, hits give low values 1 | locus YBR279W, strain paf1, hits give low values 1.01 | locus YCL011C, strain gbp2, hits give low values 1 | locus YCL016C, strain dcc1, hits give low values 1 | locus YCL029C, strain bik1, hits give low values 1.05 | locus YCL069W, strain vba3, hits give low values 1.01 | locus YCR088W, strain abp1, hits give low values 1.02 | locus YDL005C, strain med2, hits give low values 1.01 | locus YDL035C, strain GPR1, hits give low values 1.03 | locus YDL040C, strain nat1, hits give low values 1.03 | locus YDL074C, strain BRE1, hits give low values 1.04 | locus YDL101C, strain DUN1, hits give low values 1.02 | locus YDL134C, strain PPH21, hits give low values 1.03 | locus YDL185W, strain tfp1, hits give low values 1.01 | locus YDL192W, strain arf1, hits give low values 1.03 | locus YDR001C, strain nth1, hits give low values 1.02 | locus YDR069C, strain doa4, hits give low values 0.951 | locus YDR101C, strain arx1, hits give low values 1.04 | locus YDR137W, strain rgp1, hits give low values 1.04 | locus YDR159W, strain sac3, hits give low values 0.966 | locus YDR162C, strain NBP2, hits give low values 1.06 | locus YDR195W, strain ref2 1.01 | locus YDR297W, strain sur2, hits give low values 0.956 | locus YDR318W, strain mcm21, hits give low values 1.03 | locus YDR334W, strain swr1, hits give low values 1.02 | locus YDR335W, strain msn5, hits give low values 0.982 | locus YDR388W, hits give low values 1.07 | locus YDR392W, strain spt3, hits give low values 1.04 | locus YDR502C, strain sam2, hits give low values 1.03 | locus YEL003W, strain gim4, hits give low values 1.02 | locus YEL037C, strain rad23, hits give low values 1.01 | locus YEL061C, strain CIN8 (second series), hits give low values 1.02 | locus YER015W, strain faa2, hits give low values 1 | locus YER016W, strain bim1, hits give low values 1.01 | locus YER110C, hits give low values 1.09 | locus YER111C, strain swi4, hits give low values 1.02 | locus YER155C, strain BEM2 (second series), hits give low values 1.04 | locus YER155C, strain BEM2, hits give low values 1.03 | locus YER167W, strain BCK2, hits give low values 1.03 | locus YFR010W, strain ubp6, hits give low values 1.04 | locus YGL078C, strain dbp3, hits give low values 1.03 | locus YGL167C, strain pmr1, hits give low values 1.02 | locus YGL173C, strain kem1, hits give low values 1.03 | locus YGL227W, strain vid30, hits give low values 1.02 | locus YGL240W, strain doc1, hits give low values 0.973 | locus YGL248W, strain PDE1, hits give low values 1.04 | locus YGL253W, strain hxk2, hits give low values 0.984 | locus YGR135W, strain pre9, hits give low values 1.03 | locus YGR252W, strain gcn5, hits give low values 1.22 | locus YHR013C, strain ard1, hits give low values 1.01 | locus YHR027C, strain rpn1, hits give low values 0.996 | locus YHR079C, strain IRE1 (second series), hits give low values 1.01 | locus YHR129C, strain ARP1, hits give low values 1.03 | locus YHR142W, strain chs7, hits give low values 1.03 | locus YHR200W, strain rpn10, hits give low values 1.04 | locus YIL066C, strain RNR3, hits give low values 1.04 | locus YIL073C, strain SPO22, hits give low values 1.1 | locus YIL125W, strain kgd1, hits give low values 0.996 | locus YIR030C, strain dcg1, hits give low values 1.01 | locus YJL092W, strain hpr5, hits give low values 1.02 | locus YJL095W, strain BCK1 (second series), hits give low values 0.974 | locus YJL095W, strain BCK1, hits give low values 1.07 | locus YJL115W, strain asf1, hits give low values 1.01 | locus YJL129C, strain trk1, hits give low values 1.04 | locus YJL134W, strain LCB3, hits give low values 1.01 | locus YJL154C, strain vps35, hits give low values 1.01 | locus YJL164C, strain tpk1, hits give low values 1.02 | locus YJL166W, strain qcr8, hits give low values 0.991 | locus YJL168C, strain set2, hits give low values 1.03 | locus YJL187C, strain SWE1 (second series), hits give low values 1.03 | locus YJR043C, strain POL32, hits give low values 1.02 | locus YJR075W, strain HOC1, hits give low values 1.01 | locus YKL009W, strain mrt4, hits give low values 0.959 | locus YKL160W, strain elf1, hits give low values 1.02 | locus YKR001C, strain vps1, hits give low values 1.02 | locus YKR026C, strain gcn3, hits give low values 1.02 | locus YKR091W, strain srl3, hits give low values 1.02 | locus YLL001W, strain dnm1, hits give low values 1.02 | locus YLL026W, hits give low values 1 | locus YLL041C, strain sdh2, hits give low values 0.985 | locus YLR027C, strain aat2, hits give low values 0.979 | locus YLR039C, strain RIC1, hits give low values 1.1 | locus YLR058C, strain SHM2, hits give low values 1.02 | locus YLR221C, strain rsa3, hits give low values 0.988 | locus YLR258W, strain gsy2, hits give low values 0.973 | locus YLR262C, strain YPT6 (second series), hits give low values 1.05 | locus YLR268W, strain sec22, hits give low values 1.03 | locus YLR320W, strain mms22, hits give low values 1.02 | locus YLR342W, strain FKS1, hits give low values 1.01 | locus YLR357W, strain rsc2, hits give low values 1.03 | locus YLR370C, strain arc18, hits give low values 0.98 | locus YLR384C, strain iki3, hits give low values 0.987 | locus YLR418C, strain cdc73, hits give low values 1.02 | locus YML016C, strain PPZ1, hits give low values 1.02 | locus YML032C, strain rad52, hits give low values 1.03 | locus YML120C, strain ndi1, hits give low values 0.969 | locus YML124C, strain tub3, hits give low values 1.02 | locus YMR058W, strain fet3, hits give low values 1.02 | locus YMR078C, strain ctf18, hits give low values 1.07 | locus YMR125W, strain sto1, hits give low values 1.02 | locus YMR129W, hits give low values 0.978 | locus YMR205C, strain PFK2, hits give low values 0.986 | locus YMR223W, strain ubp8, hits give low values 1.01 | locus YMR231W, strain pep5, hits give low values 1.02 | locus YMR263W, strain SAP30, hits give low values 1.04 | locus YMR307W, strain GAS1, hits give low values 1.07 | locus YNL067W, strain RPL9B, hits give low values 1.02 | locus YNL071W, strain lat1, hits give low values 1.03 | locus YNL209W, strain ssb2, hits give low values 0.994 | locus YNL233W, strain BNI4, hits give low values 1.04 | locus YNL248C, strain rpa49, hits give low values 1.01 | locus YNL250W, strain rad50, hits give low values 1.04 | locus YNL271C, strain bni1, hits give low values 1.02 | locus YNL298W, strain CLA4, hits give low values 1.07 | locus YNL322C, strain KRE1 (second series), hits give low values 1.02 | locus YNR049C, strain mso1, hits give low values 0.972 | locus YOL012C, strain htz1 1.05 | locus YOL147C, strain pex11, hits give low values 1.02 | locus YOR001W, strain rrp6, hits give low values 0.97 | locus YOR061W, strain CKA2, hits give low values 1.04 | locus YOR069W, strain VPS5, hits give low values 1.02 | locus YOR070C, strain gyp1, hits give low values 0.989 | locus YOR080W, strain dia2, hits give low values 1.01 | locus YOR083W, strain WHI5, hits give low values 1.03 | locus YOR106W, strain vam3, hits give low values 1.01 | locus YOR136W, strain idh2, hits give low values 1.03 | locus YOR144C, strain elg1, hits give low values 1.03 | locus YOR184W, strain ser1, hits give low values 1.05 | locus YOR265W, strain rbl2, hits give low values 0.993 | locus YOR270C, strain vph1, hits give low values 1.04 | locus YOR290C, strain snf2, hits give low values 1.03 | locus YOR316C, strain cot1, hits give low values 1.08 | locus YPL051W, strain arl3, hits give low values 1.02 | locus YPL078C, strain atp4, hits give low values 1.01 | locus YPL106C, strain sse1, hits give low values 1.05 | locus YPL240C, strain hsp82, hits give low values 1.01 | locus YPL241C, strain CIN2, hits give low values 1.01 | locus YPR141C, strain kar3, hits give low values 0.98 | locus YPR163C, strain tif3, hits give low values 1.03 | locus YPR167C, strain met16, hits give low values 1.02 | strain wtn01, hits give low values 1.02
active: locus YHR094C, strain hxt1, hits give low values 1.11 [resistant] | locus YKL068W, hits give low values 1.1 [resistant] | locus YKL085W, strain MDH1 (second series), hits give low values 1.1 [resistant] | locus YKL085W, strain MDH1, hits give low values 1.1 [resistant] | locus YLR102C, strain apc9, hits give low values 1.17 [resistant] | locus YLR371W, strain rom2, hits give low values 1.16 [resistant] | locus YNL307C, strain MCK1, hits give low values 1.12 [resistant] | locus YNR052C, strain pop2, hits give low values 1.13 [resistant] | locus YPR119W, strain clb2, hits give low values 1.11 [resistant]
